In PubChem BioAssay AID1053117 (Broad Institute, 2014):
Potency and affinity values are given separately. Activity calls are given as the source filed them.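 Rule for the calls: active = compounds lowering cell ATP signal with a fitted half-effect dose at most twice the top valid dose; inconclusive = flat curve with 30 to 70% signal loss, or bad fit; inactive = wrong direction, flat within 30%, or weaker than limit.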

Assay: viability loss in HEK293 kidney cells – cell-based, cherry-picks, set 5, cytotoxicity control, dose response (AID 1053117);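 note: more negative means greater loss of ATP signal and more cytotoxicity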
Conditions: HEK293T viability, CellTiter-Glo ATP luminescence, 72 h; series mostly up to 26 µM

In the case of C=C1C(=O)O[C@@H]2C[C@@H](C)[C@@H]3C=CC(=O)[C@@]3(C)[C@@H](O)[C@H]12, the outcome is reported as “inactive”.
